# Assay outcomes deposited in PubChem BioAssay by National Center for Advancing Translational Sciences (NCATS).
# A selection: hits, their analogues and other compounds. The true share with any hit is near 7.5%.
# Luc counter = Kinase-Glo luciferase inhibition (counter-screen) | Kinase-Glo luciferase, ATP luminescence, 8 min | Potency, µM (highest dose often 38.3 µM), actives largely listed as inhibitors | 200,000 compounds, 0.28% hits; note: nearly all actives have a fitted effect of over 60% in size
#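 Recombinant Kinase-Glo luciferase, 10 uM ATP (linear range), luciferin; imidazole pH 7.2 / KCl / MgCl2 / Tween / BSA buffer; 8 min RT; luminescence.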
# FLuc modulator = counter-screen for miR-21 project: firefly luciferase inhibitors or activators. Potency, µM (highest dose often 57.5 µM), actives largely listed as inhibitors. purified FLuc, Km substrates, luminescence inhibition. P08659. 360,000 compounds, 6.9% hits; note: nearly all actives have a fitted effect of over 55% in size
# Target sequence (P08659 whole entry, looked up): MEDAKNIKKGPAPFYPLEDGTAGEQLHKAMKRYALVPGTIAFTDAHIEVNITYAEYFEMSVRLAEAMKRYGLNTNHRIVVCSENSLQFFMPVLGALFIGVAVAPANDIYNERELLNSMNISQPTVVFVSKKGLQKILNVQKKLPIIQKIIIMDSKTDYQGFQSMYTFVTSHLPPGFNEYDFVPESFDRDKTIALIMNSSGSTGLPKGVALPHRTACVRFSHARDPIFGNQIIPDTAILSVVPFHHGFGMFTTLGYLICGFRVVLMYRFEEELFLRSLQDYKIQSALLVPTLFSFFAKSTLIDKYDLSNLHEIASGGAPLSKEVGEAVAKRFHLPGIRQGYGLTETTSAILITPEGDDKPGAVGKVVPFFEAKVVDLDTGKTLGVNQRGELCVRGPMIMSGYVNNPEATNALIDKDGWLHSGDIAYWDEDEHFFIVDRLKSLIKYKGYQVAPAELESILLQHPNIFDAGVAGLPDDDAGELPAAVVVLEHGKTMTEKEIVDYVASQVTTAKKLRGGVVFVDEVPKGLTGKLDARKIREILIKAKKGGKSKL
#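 Purified P. pyralis luciferase (10nM final) with 10uM D-luciferin and 10uM ATP (Km levels) in 50mM Tris acetate pH 7.5, 10mM Mg acetate, 0.01% Tween-20, 0.05% BSA; qHTS 6-point titration, ~60 µM downward; luminescence read.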
# ELG1 genotoxic = inducers of genotoxicity in HEK293T ELG1-luciferase cells; 330,000 compounds, 1.3% hits; Potency, µM (doses to about 46 µM), usual class: activators; HEK293T ELG1-luciferase reporter, luminescence, 16 h; note: nearly all actives have a fitted effect of over 60% in size
#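 ELG1-luciferase HEK293T cells, 2,000/well; compound pinned in; 16 hr, 37 °C, 5% CO2; ONE-Glo, 30 min RT; luminescence on CCD imager.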
# SMN2 splice up = increases expression of the SMN2 splice variant; HEK293 SMN2-luciferase splicing reporter, luminescence, 30-36 h; Potency, µM (series often up to 46.1 µM), most hits filed as activators; 210,000 compounds, 2.8% hits; AID 1458; note: nearly all actives have a fitted effect of over 55% in size
#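 HEK293 cells carry an SMN2 minigene-luciferase reporter in which exon 7 inclusion puts luciferase in frame. Cells were seeded at 2000 cells/well, attached for 10-12 hours, then exposed to compounds for 30-36 hours at 37C before ONE-Glo luminescence.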
# NPC1 prom act = NPC1 promoter activation | Potency, µM (titrated, usually from 9.22 µM), most hits filed as activators | AID 485313 | Huh7 NPC1 promoter luciferase reporter, 24 h | 320,000 compounds, 2.4% hits; note: nearly all actives have a fitted effect of over 60% in size
#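 Readout is luciferase luminescence, reflecting NPC1 promoter activation in stably transfected Huh7 cells after 24 h compound exposure at 37 °C in reduced-serum medium with 10% FBS.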
# Rab9 prom act = activates the Rab9 promoter. Huh7 Rab9 promoter-luciferase reporter, luminescence, 24 h. Potency, µM (top dose mostly 9.22 µM), hits mostly activators. 320,000 compounds, 2.8% hits. AID 485297; note: nearly all actives have a fitted effect of over 60% in size
#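 Rab9 promoter-driven luciferase in stably transfected Huh7 cells; 1500 cells/well rested 2 h, exposed to compound in DMSO for 24 h at 37 °C, 5% CO2. Luminescence read 10 min after adding luciferase reagent at ambient temperature.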
# Hits are given with their value; i = inactive; ? = inconclusive; nt = not tested or not shown; [ ] = remark or other dose. Calls come from the whole dose curve; as a rule, active = well fitted curve in the direction sought with a large enough effect; inconclusive = small, poorly fitted or top-dose-only effect, or another doubt; inactive = no such curve, though single readings can be large; an effect the other way counts as inactive or inconclusive.
SMILES,Luc counter,FLuc modulator,ELG1 genotoxic,SMN2 splice up,NPC1 prom act,Rab9 prom act
C[C@H](NC(=O)c1ccco1)C(=O)OCC(=O)N1CC(=O)Nc2ccccc21,nt,nt,i,nt,nt,nt
NS(=O)(=O)c1ccc(CCNC(=O)c2ccccc2-c2ccccc2)cc1,nt,i,i,nt,i,i
Cc1ccnc(N/C=C/C(=O)c2ccc(Br)cc2)c1,nt,0.95µM,?,nt,1.6µM,1.1µM
CCOC(=O)CSc1nc(N)c2c3c(sc2n1)CCCC3,i,9.5µM,i,i,i,i
O=C(Nc1ccc(S(=O)(=O)N2CCCCCC2)cc1)c1[nH]ncc1[N+](=O)[O-],nt,16.9µM,?,nt,?,?
Cc1ccc2nc(NC(=O)CN3C(=O)NC4(CCCCC4)C3=O)sc2c1,nt,5.4µM,i,nt,i,i
CC[n+]1cccc(-c2nc3ccccc3s2)c1,i,27µM,i,i,i,i
COc1ccccc1C(=O)NCc1nc2cccnc2n1Cc1ccc(F)cc1,nt,i,nt,nt,nt,nt
Cc1c(CC(=O)O)c(=O)oc2cc(OCc3ccc(F)cc3F)ccc12,nt,17µM,i,nt,i,i
S=c1[nH]nc(-c2ccccc2)n1/N=C/c1ccc(-c2ccccc2Cl)o1,i,i,i,?,i,i
COc1ccc(CC(=O)N2CCc3cc(OC)c(OC)cc3C2C)c(OC)c1 (configuration not stated),nt,i,i,nt,i,i
Fc1ccc(/C=N\Nc2cccc(F)c2)cc1,nt,13µM,i,nt,i,i
O=C(/C=C/c1ccc2c(c1)OCO2)NCc1ccco1,i,?,i,i,i,i
COc1ccc(C2NC(=O)NC(C)=C2[N+](=O)[O-])cc1 (configuration not stated),nt,i,i,nt,i,i
CCCc1cc(-c2ccc3c(c2)COc2c4ccccc4nn2-3)on1,nt,1.07µM,?,nt,2.82µM,2.82µM
CC1CCc2c(sc3nc(-c4cc5ccccc5oc4=O)nc(Cl)c23)C1 (configuration not stated),nt,2.39µM,nt,i,nt,nt
O=C(Nc1ccc2c(c1)OCO2)c1cc(-c2ccc(Br)cc2)on1,nt,i,nt,i,nt,nt
CCc1nc(CNC(=O)C2CCC(=O)N(Cc3ccccc3F)C2)no1 (configuration not stated),nt,i,i,nt,i,i
CCCC(=O)N(c1ccc2oc3c(c2c1)CCCC3)S(=O)(=O)c1cc(C)ccc1C,nt,i,nt,i,nt,nt
CCc1c(C(=O)NCCc2ccc(N3CCCCC3)cc2)[nH]c2ccc(Cl)cc12,nt,nt,nt,nt,i,i
O=c1nc2ccccc2c2n1CC(CN1CCN(c3ccccc3F)CC1)N2 (configuration not stated),i,i,i,i,i,i
CCc1ccc(CNc2ccc3c(c2)ncn3C)cc1,i,9.53µM,?,11.2µM,2.24µM,2.82µM
COc1cccc(CCNC(=O)c2ccc(Cn3c(SCc4ccccc4)nc4cccnc43)cc2)c1,nt,9.53µM,nt,i,nt,nt
O=C(/C=C/c1cnc2ccccc2n1)NC12CC3CC(CC(C3)C1)C2,i,1.7µM,?,10µM,3.5µM,3.2µM
COCc1ccc(C(=O)N2CCCC(C(=O)c3cc(F)ccc3F)C2)s1 (configuration not stated),i,i,i,nt,i,i
SMILES,Luc counter,FLuc modulator,ELG1 genotoxic,SMN2 splice up,NPC1 prom act,Rab9 prom act
CCc1ccc(NC(=O)C2CCC(CNS(=O)(=O)c3ccc4c(c3)CC(C)N4C(C)=O)CC2)cc1 (configuration not stated),nt,i,nt,nt,nt,nt
O=C(Nc1cc([N+](=O)[O-])ccc1O)c1ccc2c(c1)C(=O)N(Cc1ccco1)C2=O,nt,?,i,nt,4µM,4µM
O=C(COC(=O)c1ccccc1-n1cnnn1)c1ccc(F)c(F)c1,nt,?,?,nt,i,i
CCCCC(=O)NC(=S)Nc1nnn(CCC)n1,i,i,i,i,i,i
COC(=O)c1cc2occc2n1CC(=O)Nc1ccc(C(C)C)cc1,nt,i,nt,i,nt,nt
Cc1noc(C)c1COc1cccc(C(=O)Nc2ccc(OCc3ccccc3)cc2)c1,i,8.5µM,i,i,i,i
Cc1cc(C)nc(NS(=O)(=O)c2ccc(NC(=O)c3nc(SC(C)C)ncc3Cl)cc2)n1,nt,?,nt,i,nt,nt
COC(=O)c1ccc(N=NNc2ccc(C(=O)OC)cc2)cc1,i,?,18µM,?,?,?
Cc1ccc(C(=O)NNC(=O)c2ccccc2)cc1S(=O)(=O)N1CCCCC1,nt,21.3µM,i,nt,i,i
CSc1cccc(NC(=O)Nc2ccccc2C(N)=O)c1,nt,11µM,i,nt,i,i
CN(C)C(CNC(=O)c1ccc(NS(=O)(=O)c2ccc(F)c(F)c2)cc1)c1ccccc1 (configuration not stated),nt,i,i,nt,i,i
Cc1ccc(NC(=O)C2COc3ccccc3O2)cc1S(=O)(=O)N1CCOCC1 (configuration not stated),nt,i,i,nt,i,i
COc1cc2c(cc1OC)n(CC(=O)c1ccc(C)cc1)c(=O)n1nc(CCn3nc(C)cc3C)nc21,nt,i,nt,nt,nt,nt
O=C1CC(c2ccccc2)CC(=O)N1c1ccc(C(F)(F)F)cc1,nt,i,i,nt,i,i
COc1cccc(C(=O)NC(=S)Nc2nnn(C)n2)c1,i,i,i,i,i,i
CCSC(=O)NC1CCCCC1,nt,i,i,nt,i,i
Cc1ccc(-n2c(C)nn(CCOc3ccccc3)c2=O)cc1,i,?,?,11µM,?,3.2µM
O=C(Nc1ccc(F)cc1)C1CCCO1 (configuration not stated),i,i,i,i,i,i
Cc1ccc(C(CC(=O)O)Nc2nc(N3CCOCC3)nc(N3CCOCC3)n2)cc1 (configuration not stated),i,i,i,i,i,i
CCCCNc1nc(C)nc2c1nc(-c1ccccc1)n2CCN1CCCC1,i,nt,nt,i,nt,nt
COC(=O)[C@@H]1CCCN1C(=O)CCc1nnc(CCc2c[nH]c3ccccc23)o1,i,16.9µM,i,nt,i,i
Cc1ccnc(NC(=S)NC(=O)/C=C/c2ccccc2)c1,i,i,i,i,?,?
C=CCn1c(C)cc(C(=O)COC(=O)c2cncc(Br)c2)c1C,nt,1.9µM,i,nt,i,?
O=C1NN(c2ccc(F)cc2)C(=O)/C1=C/c1cccs1,i,24µM,i,nt,i,i
N#C/C(=C\c1ccc(O)c(O)c1)C(=O)OCCc1cccs1,i,nt,nt,nt,nt,nt
SMILES,Luc counter,FLuc modulator,ELG1 genotoxic,SMN2 splice up,NPC1 prom act,Rab9 prom act
O=C(CN1C(=O)NC2(CCCC2)C1=O)OCCOc1ccccc1Cl,nt,i,i,nt,i,i
COc1ccc(-c2cc3cccc(OC)c3oc2=O)cc1,nt,0.6µM,?,nt,0.45µM,0.5µM
COc1cc(/C=N/NS(=O)(=O)c2ccc(C)cc2)ccc1OCc1cccc(C(=O)O)c1,i,0.43µM,i,3.5µM,2µM,0.89µM
Cc1cc(C)c2c(N)c3cccc(C)c3nc2n1,i,i,i,17.8µM,i,i
CCC(CO)Nc1ncnc2c1cnn2-c1ccc(OC)cc1 (configuration not stated),i,6.7µM,2.6µM,10µM,1µM,1µM
CN(C)S(=O)(=O)c1ccc2c(c1)nc(CCC(=O)NCCc1ccc(Cl)cc1)n2C,nt,i,i,nt,i,i
CC(/C=C(\NC(=O)c1ccccc1)C(=O)N=Nc1c(O)[nH]c2ccc(C)cc12)=C\c1ccccc1,i,i,i,i,i,i
